Consider 21 molecules from PubChem BioAssay (NCATS).

Inconclusive results are not listed. Values without a mark were called inactive. Calls of active or inactive are those of the source. The call rests on the fitted dose curve; in most records, active means well fitted curve in the direction sought with a large enough effect; inconclusive means small, poorly fitted or top-dose-only effect, or another doubt; inactive means no such curve, though single readings can be large; an effect the other way counts as inactive or inconclusive.

For one assay, the system named is C33A. In words: Primary qHTS to identify gynecologic anti-cancer compounds using libraries of approved drugs and bioactive compounds (AID 1345084). Further: nearly all actives have a fitted effect of over 55% in size. The following applies: Gynecologic cancer cell panel viability, ATPlite luminescence, 48 h; series mostly up to 57.5 µM. In a few lines:
(§1)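 Cytotoxicity screen measuring ATP content by luciferase luminescence. Each compound is applied at five concentrations for 48 h at 37 C with 5% CO2.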
(Quantitative high-throughput screening tests each substance at several concentrations.)

The test system of another assay is CASKI. The description is as above. The following applies: Gynecologic cancer cell panel viability, ATPlite luminescence, 48 h; series mostly up to 57.5 µM. In a few lines:
as §1

The test system of the next assay is Es-2. Described as above. The note with it: Gynecologic cancer cell panel viability, ATPlite luminescence, 48 h; series mostly up to 57.5 µM. The method, boiled down:
as §1

The test system of the next assay is PA-1. The description is as above. The following applies: Gynecologic cancer cell panel viability, ATPlite luminescence, 48 h; series mostly up to 57.5 µM. In a few lines:
as §1
In general terms: In ATP-based viability assays light output follows the ATP content of the culture.

The nature of assay [1]: qHTS assay to identify inhibitors of the type 1 interferon - major histocompatibility complex class I in skeletal muscle: Counter screen cell viability and HiBit confirmation (AID 1347412). On all read-outs here: nearly all actives have a fitted effect of over 60% in size. The note with it: iHSKM muscle cells + IFN-b, HiBiT or CellTiter-Glo, 24 h; for activity change, negative = inhibition: at 45.9 µM (top of the series). The method, boiled down: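 CRISPR HLA-B*08:01-HiBit immortalized human myoblasts (C25cl48) stimulated with 4 ng/ml IFN-beta and compounds (12-point 1:3, top 46 uM final) for 24 h at 37 C. Duplicate plates read by HiBit lytic luminescence or CellTiter Glo ATP.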

The subject of a further assay is HeLa. In words: Primary qHTS to identify gynecologic anti-cancer compounds using libraries of approved drugs and bioactive compounds (AID 1345084). Further: nearly all actives have a fitted effect of over 55% in size. The note with it: Gynecologic cancer cell panel viability, ATPlite luminescence, 48 h; series mostly up to 57.5 µM. In a few lines: as §1
The next assay concerns JEG-3. The assay is described as above. The following applies: Gynecologic cancer cell panel viability, ATPlite luminescence, 48 h; series mostly up to 57.5 µM. The method, boiled down:
as §1

The subject of the next assay is OV90. The description is as above. The note with it: Gynecologic cancer cell panel viability, ATPlite luminescence, 48 h; series mostly up to 57.5 µM. The method, boiled down:
as §1

The subject of another assay is Tov112D. Described as above. The note with it: Gynecologic cancer cell panel viability, ATPlite luminescence, 48 h; series mostly up to 57.5 µM. The method, boiled down:
as §1

Another assay has as its system Hek293T. The assay is described as above. The note with it: Gynecologic cancer cell panel viability, ATPlite luminescence, 48 h, control line for the selectivity index; series mostly up to 57.5 µM. In a few lines: as §1
Another assay concerns Tov-21-G. Described as above. The following applies: Gynecologic cancer cell panel viability, ATPlite luminescence, 48 h; series mostly up to 57.5 µM. In a few lines: as §1
A further assay deals with SKOV3. The assay is described as above. The following applies: Gynecologic cancer cell panel viability, ATPlite luminescence, 48 h; series mostly up to 57.5 µM. The method, boiled down: as §1
On the % scale 0 is the no-effect control and ±100 the full control effect; potency means the concentration at half of the fitted maximal effect.

With `Cc1cc(Nc2cc(N3CCN(C)CC3)nc(/C=C/c3ccccc3)n2)n[nH]1`, the Potency in the assay with C33A is 28.2 µM (active); in the assay with CASKI, 3.55 µM (active); with PA-1, 2.51 µM (active); in [1] (HiBiT), 11.1 µM (active). For the same molecule, the Potency result in the assay with Es-2 is “inactive”.
As to `O=C(c1cccc(Cl)c1F)N1CCN(Cc2cccc(Nc3nccs3)n2)CC1`, the Potency result in the assay with C33A, in the assay with Es-2, with JEG-3 and in the assay on OV90 was “inactive” throughout. Further, the Potency with HeLa was 1 µM (active); in the assay on Tov112D, 0.891 µM (active).
For `Cc1cc(N(C)C)ccc1-c1nc2ccc(-c3nc4ccc(N5CCN(C)CC5)cc4[nH]3)cc2[nH]1`, the Potency result with C33A, with Es-2, in the assay on HeLa, in the assay with Hek293T, in the assay on JEG-3 and in the assay on OV90 was “inactive” each time. Besides, the Potency result in the assay on Tov-21-G and with Tov112D was “inactive” each time.
In the case of `COc1cc(Br)c(Nc2nc(-c3c(C)nc4ncccn34)cs2)c(Br)c1`, the Potency result in the assay with C33A and in the assay on CASKI was “inactive” each time. The Potency with Es-2 was 8.91 µM (active); in the assay with PA-1, 4.47 µM (active); in the assay with SKOV3 it was 8.91 µM (active); with Tov-21-G, 10 µM (active).
In the case of `Cc1cnc(NC(=O)Nc2cc(Br)c(C)cc2OCC2CNCCO2)cn1` (stereo not given), the Potency result in the assay with C33A, in the assay on CASKI, with JEG-3, in the assay on PA-1 and with Tov112D was “inactive” throughout. Besides, the Potency in the assay on Hek293T was 8.91 µM (active); with SKOV3 it was 10 µM (active).
On to `CC[C@H](CO)Nc1nc(NCc2ccc(-c3ccccn3)cc2)c2ncn(C(C)C)c2n1`, for which the Potency with C33A was 1.26 µM (active); in the assay with CASKI, 2.51 µM (active); with Es-2 it was 0.794 µM (active); with HeLa it was 3.16 µM (active); in the assay on PA-1, 1 µM (active); in the assay on Tov112D it was 1.78 µM (active).
With `COc1ccc(CCC(=O)c2c(O)cc(O)cc2O[C@@H]2O[C@H](CO)[C@@H](O)[C@H](O)[C@H]2O)cc1`, the Potency entry in the assay on C33A, in the assay on CASKI, in the assay on HeLa, in the assay with JEG-3, in the assay with OV90 and in the assay with PA-1 was “inactive” throughout. For the same molecule, the Potency result with Tov-21-G and with Tov112D was “inactive” throughout.
Consider `Cc1ccc([N+](=O)[O-])cc1S(=O)(=O)N(C)/N=C/c1cnc2ccc(Br)cn12`, for which the Potency is 0.316 µM (active) in the assay with C33A; 0.316 µM (active) in the assay on CASKI; 0.398 µM (active) with Es-2; 0.316 µM (active) in the assay with HeLa; 0.316 µM (active) with Hek293T; 0.199 µM (active) with PA-1. The Potency with Tov112D was 0.355 µM (active); in assay [1] (HiBiT) it was 0.0497 µM (active). The activity change, negative = inhibition in [1] (Viability) was -5.21%.
For the molecule `CC(C)(C)c1ccc(S(=O)(=O)NCc2ccc(C(=O)Nc3cccnc3)cc2)cc1`, the Potency was 7.94 µM (active) in the assay on C33A; 3.55 µM (active) in the assay on Es-2; 1.78 µM (active) in the assay with HeLa; 2.24 µM (active) in the assay on JEG-3; 3.98 µM (active) in the assay on OV90; 1.12 µM (active) with PA-1. Besides, the Potency in the assay with SKOV3 was 7.08 µM (active); in the assay on Tov-21-G, 1.78 µM (active).
Regarding `C=C(C)C(=O)OC1C(OC(C)=O)/C(C=O)=C\CC/C(CO)=C/C2OC(=O)C(=C)C21` (stereo not given), the Potency entry in the assay on C33A, with CASKI, in the assay with HeLa, in the assay with JEG-3, with OV90 and with PA-1 was “inactive” throughout. Moreover, the Potency entry in the assay with SKOV3 and with Tov112D was “inactive” in each case.
For the molecule `O=C1C=CC2OC(c3ccccc3)C(O)C2O1` (stereo not given), the Potency result in the assay on C33A, in the assay with CASKI, in the assay with HeLa, with OV90, in the assay on SKOV3 and in the assay with Tov112D was “inactive” throughout.
On to `O=C(O)C1CN(Cc2ccc(-c3nc4cc(Cc5ccccc5F)ccc4s3)c(F)c2)C1`, for which the activity change, negative = cytotoxicity in the assay on C33A was 7.49% [at 11.6 µM]; in the assay on Es-2, 0.907% [at 11.6 µM]; in the assay on HeLa, 11.8% [at 11.6 µM]; in the assay with Hek293T, 9.39% [at 11.6 µM]; with JEG-3, 9.86% [at 11.6 µM]; in the assay with OV90 it was 12.7% [at 11.6 µM]. Further, the activity change, negative = cytotoxicity in the assay with Tov-21-G is 0.219% [at 11.6 µM]; in the assay with Tov112D it was 10.6% [at 11.6 µM].
With `NC1CCC(Nc2cc(-c3cccc(NCc4cccc(F)c4)n3)c(Cl)cn2)CC1` (stereo not given), the Potency in the assay with C33A was 1.26 µM (active); with CASKI it was 0.891 µM (active); in the assay with Es-2, 0.708 µM (active); with HeLa, 0.355 µM (active); in the assay on Hek293T, 1 µM (active); with PA-1, 0.178 µM (active). In the assay with Tov112D, the Potency is 0.891 µM (active).
For the molecule `Cc1ccccc1-n1c([C@H](C)Nc2nc(N)nc3nc[nH]c23)nc2cccc(C)c2c1=O`, the Potency entry in the assay with C33A, in the assay with Hek293T, with OV90, in the assay on SKOV3 and in the assay with Tov112D was “inactive” in each case. The Potency with CASKI was 31.6 µM (active).
Regarding `CCN1CCN(Cc2ccc(NC(=O)c3ccc(C)c(/C=C/c4cnc5[nH]ccc5c4OC)c3)cc2C(F)(F)F)CC1`, the Potency in the assay with C33A was 14.1 µM (active); with CASKI it was 12.6 µM (active); with Es-2, 10 µM (active); in the assay with HeLa it was 15.8 µM (active); with OV90, 17.8 µM (active); with PA-1, 5.62 µM (active). The Potency in the assay on SKOV3 was 8.91 µM (active); in the assay on Tov-21-G, 2.51 µM (active); in [1] (HiBiT), 6.25 µM (active); in assay [1] (Viability) it was 14 µM (active). Further, in the assay with JEG-3, the Potency entry was “inactive”.
`O=C(/C=C/c1cccc(S(=O)(=O)Nc2ccccc2)c1)NO`: the Potency in the assay with C33A is 11.2 µM (active); with CASKI, 8.91 µM (active); in the assay with Es-2 it was 5.01 µM (active); in the assay on HeLa, 4.47 µM (active); with JEG-3 it was 4.47 µM (active); in the assay on OV90 it was 3.98 µM (active). In addition, the Potency in the assay with PA-1 is 1.26 µM (active); with SKOV3 it was 11.2 µM (active); in the assay on Tov112D, 3.98 µM (active); in assay [1] (HiBiT), 3.13 µM (active). In addition, the activity change, negative = inhibition in assay [1] (Viability) is -9.07%.
Take `CCCCNc1ncc2c(-c3ccc(F)cc3)nn(CC3CCC(N)CC3)c2n1` (stereo not given): the Potency was 11.2 µM (active) in the assay with C33A, 10 µM (active) with CASKI, 10 µM (active) in the assay on HeLa and 7.94 µM (active) in the assay with Tov-21-G.
`COc1ccc2[nH]c3c(-c4cccc5ccccc45)nccc3c2c1`: the Potency is 2.82 µM (active) with C33A; 1.41 µM (active) with CASKI; 1.58 µM (active) in the assay on Es-2; 0.891 µM (active) in the assay with HeLa; 0.891 µM (active) with PA-1; 1.41 µM (active) with Tov112D.
As to `N#Cc1c(Oc2ccc(F)c(NC(=O)Cc3cccc(C(F)(F)F)c3)c2)ccc2nc(NC(=O)C3CC3)sc12`, in the assay with C33A, the Potency entry is “inactive”. Besides, the Potency in the assay on Es-2 was 5.62 µM (active); with HeLa, 10 µM (active); in the assay on OV90, 1.58 µM (active); with PA-1, 8.91 µM (active); with Tov-21-G, 7.94 µM (active).
As to `FC(F)(F)c1ccc(Nc2nc(-c3c(C(F)(F)F)nc4ccccn34)cs2)cc1`, the Potency is 20 µM (active) in the assay with C33A; 2 µM (active) in the assay with Es-2; 0.891 µM (active) in the assay on HeLa; 1.26 µM (active) in the assay with PA-1; 0.708 µM (active) in the assay on Tov112D. For the same molecule, the Potency result with CASKI was “inactive”.
Regarding `CC1CCC2C(C(=O)O)=COC(O[C@@H]3O[C@H](CO)[C@@H](O)[C@H](O)[C@H]3O)C12` (stereo not given in full), the Potency entry in the assay with C33A, in the assay with CASKI, with Es-2, in the assay on Hek293T, in the assay with OV90 and in the assay with PA-1 was “inactive” each time. The Potency entry with Tov-21-G and in the assay on Tov112D was “inactive” throughout.
